Reference: the supplement of paper PMC10849652
Of roughly 7,900 targets only a part is listed; those with a hit were picked by preference. About 0.6% of all pairs of compound and target were hits.

What was measured:
Test in all cases: log2 fold change, soluble protein after heating vs DMSO (PISA); higher = thermal stabilisation; K562 cells, 10 uM, 30 min; active = over 0.2 and 3.5 SD of the protein, either way, in both replicates (recomputed)
[1] = compound: Cc1ccc(NC(=O)c2ccc(CN3CC[C@H](N(C)C)C3)c(C(F)(F)F)c2)cc1Nc1nccc(-c2cncnc2)n1 [bafetinib]
In short: (§1)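 K562 cells at 2×10^6 cells/mL were treated for 30 min with 10 μM compound, and aliquots were heated for 3 min over 48°C-58°C before pooling. Extraction used PBS with 0.5% NP-40 at 4°C, and soluble protein was the supernatant after 21,000xg for 90 min, measured by TMTpro 16plex LC-MS/MS with channel sums equalised. Thermal stability values, relative to control samples and from duplicates, are log2 fold changes.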

[2] = compound: Cc1cccc(CC(=O)N2CCc3c2ccc(-c2cn(C)c4ncnc(N)c24)c3F)n1
In short: as §1

[3] = compound: Cc1cn(-c2cc(NC(=O)c3ccc(C)c(Nc4nccc(-c5cccnc5)n4)c3)cc(C(F)(F)F)c2)cn1 [nilotinib]
In short: as §1

[4] = compound: Cc1nc(Nc2n[nH]c3c2CN(C(=O)N[C@H](CN(C)C)c2ccccc2)C3(C)C)c2sccc2n1
In short: as §1

[5] = compound: Cc1nc(Nc2ncc(C(=O)Nc3c(C)cccc3Cl)s2)cc(N2CCN(CCO)CC2)n1 [dasatinib]
In short: as §1

[6] = compound: Cc1ncc(-c2ccnc(Nc3ccc(S(C)(=O)=O)cc3)n2)n1C(C)C
In short: as §1

[7] = compound: Cn1cc(-c2ccc3c(c2)CCN3C(=O)Cc2cccc(C(F)(F)F)c2)c2c(N)ncnc21
In short: as §1

[8] = compound: Cn1cc(-c2ccc3nnc(C(F)(F)c4ccc5ncccc5c4)n3n2)cn1
In short: as §1

[9] = compound: Cn1cncc1[C@@](N)(c1ccc(Cl)cc1)c1ccc2c(c1)c(-c1cccc(Cl)c1)cc(=O)n2C [tipifarnib]
In short: as §1

[10] = compound: FC(F)(F)c1ccc(/C=C/c2nc(COc3ccc(CCCCn4ccnn4)cc3)co2)cc1 [mubritinib]
In short: as §1

[11] = compound: NC(=O)Nc1cc(-c2cccc(F)c2)sc1C(=O)N[C@H]1CCCNC1
In short: as §1

[12] = compound: NC(=O)c1cnc(N[C@@H]2CCCC[C@@H]2N)nc1Nc1cccc(-n2nccn2)c1
In short: as §1

[13] = compound: NC1(c2ccc(-c3nc4ccn5c(=O)[nH]nc5c4cc3-c3ccccc3)cc2)CCC1
In short: as §1

[14] = compound: NCC(=O)Nc1ccc(-n2nc(C(F)(F)F)cc2-c2ccc3c(ccc4ccccc43)c2)cc1
In short: as §1

[15] = compound: Nc1ccccc1NC(=O)c1ccc(CNC(=O)OCc2cccnc2)cc1 [entinostat]
In short: as §1

[16] = compound: O=C(CCCCCCC(=O)Nc1ccccc1)NO [vorinostat]
In short: as §1

[17] = compound: O=C(CCCCCCNC(=O)c1cnc(N(c2ccccc2)c2ccccc2Cl)nc1)NO [citarinostat]
In short: as §1

[18] = compound: O=C(O)c1ccc2c(c1)nc(Nc1cccc(Cl)c1)c1ccncc12 [silmitasertib]
In short: as §1

[19] = compound: O=C1NC(=O)C(c2cnc3ccccn23)=C1c1cn2c3c(cc(F)cc13)CN(C(=O)N1CCCCC1)CC2
In short: as §1

[20] = compound: c1cc(OCCN2CCCCC2)cc(-c2n[nH]c3ccc(-c4nnc[nH]4)cc23)c1
In short: as §1

Measured: log2 fold change

UBE2E3 (UniProt Q969T4)
inactive: [1] -0.029 | [2] -0.029 | [3] -0.126 | [4] 0.023 | [5] -0.113 | [6] 0.025 | [7] -0.028 | [8] -0.004 | [9] -0.131 | [10] 0.056 | [11] -0.007 | [12] -0.052 | [13] -0.155 | [14] -0.106 | [15] 0.051 | [16] 0.103 | [17] 0.063 | [18] -0.016 | [19] 0.023 | [20] -0.007

WDR47 (UniProt O94967)
inactive: [1] 0.042 | [2] 0.004 | [3] 0.02 | [4] -0.046 | [5] -0.036 | [6] 0.067 | [7] 0.002 | [8] 0.033 | [9] 0.039 | [10] -0.147 | [11] 0.072 | [12] -0.023 | [14] -0.065 | [15] 0.002 | [16] -0.014 | [17] 0.014 | [18] 0.089 | [19] 0.004 | [20] 0.282
active: [13] -0.224

WAPL isoform 3 (UniProt Q7Z5K2)
UniProt Q7Z5K2, sequence (Q7Z5K2 whole entry, looked up): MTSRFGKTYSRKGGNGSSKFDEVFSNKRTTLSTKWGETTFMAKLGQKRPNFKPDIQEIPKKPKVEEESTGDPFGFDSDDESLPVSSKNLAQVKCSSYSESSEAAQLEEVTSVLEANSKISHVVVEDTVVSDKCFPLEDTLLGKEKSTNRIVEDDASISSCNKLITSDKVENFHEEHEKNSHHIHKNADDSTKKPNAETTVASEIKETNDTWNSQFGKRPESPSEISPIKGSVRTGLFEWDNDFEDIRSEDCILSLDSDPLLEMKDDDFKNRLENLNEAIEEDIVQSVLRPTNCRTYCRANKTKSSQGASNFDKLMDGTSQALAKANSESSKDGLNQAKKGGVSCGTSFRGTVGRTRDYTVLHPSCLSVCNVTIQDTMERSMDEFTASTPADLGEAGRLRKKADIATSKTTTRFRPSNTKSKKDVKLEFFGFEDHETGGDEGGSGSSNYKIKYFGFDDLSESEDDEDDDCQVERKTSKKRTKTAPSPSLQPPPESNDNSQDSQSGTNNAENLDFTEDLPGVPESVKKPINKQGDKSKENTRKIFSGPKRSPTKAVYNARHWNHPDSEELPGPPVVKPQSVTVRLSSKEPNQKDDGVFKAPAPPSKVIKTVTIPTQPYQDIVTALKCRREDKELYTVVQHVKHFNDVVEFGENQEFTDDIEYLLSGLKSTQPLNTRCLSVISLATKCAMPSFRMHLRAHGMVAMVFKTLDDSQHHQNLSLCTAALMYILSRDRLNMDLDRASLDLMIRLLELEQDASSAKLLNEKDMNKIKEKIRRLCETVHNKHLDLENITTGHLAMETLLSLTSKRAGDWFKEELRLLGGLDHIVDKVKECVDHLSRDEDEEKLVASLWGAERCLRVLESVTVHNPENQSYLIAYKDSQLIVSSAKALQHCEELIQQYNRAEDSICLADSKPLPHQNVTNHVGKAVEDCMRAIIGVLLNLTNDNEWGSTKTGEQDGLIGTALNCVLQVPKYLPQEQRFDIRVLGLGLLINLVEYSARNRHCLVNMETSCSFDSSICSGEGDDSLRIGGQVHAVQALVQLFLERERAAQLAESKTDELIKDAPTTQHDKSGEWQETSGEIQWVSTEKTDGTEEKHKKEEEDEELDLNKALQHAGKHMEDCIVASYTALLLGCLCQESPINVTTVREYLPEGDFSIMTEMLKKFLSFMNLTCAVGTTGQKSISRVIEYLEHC
inactive: [1] 0 | [2] -0.044 | [3] -0.011 | [4] 0.01 | [5] -0.081 | [6] -0.03 | [7] 0.04 | [8] 0.096 | [9] -0.218 | [10] 0.156 | [11] -0.009 | [12] -0.033 | [14] -0.066 | [15] 0.01 | [16] 0.082 | [17] 0.198 | [18] 0.067 | [19] -0.148 | [20] 0.078
active: [13] -0.423

UBAP1 isoform 4 (UniProt Q9NZ09)
UniProt Q9NZ09, sequence (Q9NZ09 whole entry, looked up): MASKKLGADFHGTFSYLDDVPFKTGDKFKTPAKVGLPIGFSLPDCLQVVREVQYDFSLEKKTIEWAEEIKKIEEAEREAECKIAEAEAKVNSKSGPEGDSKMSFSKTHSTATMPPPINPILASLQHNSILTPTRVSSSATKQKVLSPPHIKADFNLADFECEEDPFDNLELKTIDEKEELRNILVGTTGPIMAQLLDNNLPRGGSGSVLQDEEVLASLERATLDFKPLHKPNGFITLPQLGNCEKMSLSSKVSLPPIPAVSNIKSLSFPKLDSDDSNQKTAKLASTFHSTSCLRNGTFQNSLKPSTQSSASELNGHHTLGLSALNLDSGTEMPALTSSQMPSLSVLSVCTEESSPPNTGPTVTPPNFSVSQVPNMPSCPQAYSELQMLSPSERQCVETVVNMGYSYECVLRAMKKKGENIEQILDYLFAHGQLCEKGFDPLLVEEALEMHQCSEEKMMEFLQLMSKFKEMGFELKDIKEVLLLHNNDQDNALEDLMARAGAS
inactive: [1] -0.026 | [2] -0.022 | [3] -0.082 | [4] -0.15 | [5] -0.086 | [6] 0.009 | [7] 0.015 | [8] -0.015 | [9] -0.131 | [10] 0.084 | [11] -0.035 | [12] -0.005 | [13] -0.052 | [14] 0.002 | [15] -0.027 | [16] -0.019 | [17] 0.193 | [18] 0.064 | [19] -0.032 | [20] -0.049

WDR18 (UniProt Q9BV38)
UniProt Q9BV38, sequence (Q9BV38 whole entry, looked up): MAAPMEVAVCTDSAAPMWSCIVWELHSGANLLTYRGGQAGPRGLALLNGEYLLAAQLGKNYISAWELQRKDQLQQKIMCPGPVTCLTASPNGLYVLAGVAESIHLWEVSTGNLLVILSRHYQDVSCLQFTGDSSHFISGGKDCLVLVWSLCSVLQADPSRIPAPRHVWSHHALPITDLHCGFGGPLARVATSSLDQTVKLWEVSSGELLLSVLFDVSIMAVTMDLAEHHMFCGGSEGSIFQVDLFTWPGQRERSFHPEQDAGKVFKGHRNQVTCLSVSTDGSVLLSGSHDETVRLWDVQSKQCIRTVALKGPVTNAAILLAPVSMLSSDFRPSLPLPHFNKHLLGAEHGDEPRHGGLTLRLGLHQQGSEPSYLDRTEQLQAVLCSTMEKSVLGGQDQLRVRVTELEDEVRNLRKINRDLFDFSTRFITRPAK
inactive: [1] -0.031 | [2] 0.05 | [3] -0.059 | [4] -0.024 | [5] 0 | [6] -0.048 | [7] 0.029 | [8] -0.016 | [9] -0.018 | [10] 0.022 | [11] 0.013 | [12] -0.021 | [13] -0.043 | [14] 0.054 | [15] 0.019 | [16] 0.025 | [17] 0.018 | [18] 0.013 | [19] -0.03 | [20] 0.017

VPS52 (UniProt Q8N1B4)
UniProt Q8N1B4, sequence (Q8N1B4 whole entry, looked up): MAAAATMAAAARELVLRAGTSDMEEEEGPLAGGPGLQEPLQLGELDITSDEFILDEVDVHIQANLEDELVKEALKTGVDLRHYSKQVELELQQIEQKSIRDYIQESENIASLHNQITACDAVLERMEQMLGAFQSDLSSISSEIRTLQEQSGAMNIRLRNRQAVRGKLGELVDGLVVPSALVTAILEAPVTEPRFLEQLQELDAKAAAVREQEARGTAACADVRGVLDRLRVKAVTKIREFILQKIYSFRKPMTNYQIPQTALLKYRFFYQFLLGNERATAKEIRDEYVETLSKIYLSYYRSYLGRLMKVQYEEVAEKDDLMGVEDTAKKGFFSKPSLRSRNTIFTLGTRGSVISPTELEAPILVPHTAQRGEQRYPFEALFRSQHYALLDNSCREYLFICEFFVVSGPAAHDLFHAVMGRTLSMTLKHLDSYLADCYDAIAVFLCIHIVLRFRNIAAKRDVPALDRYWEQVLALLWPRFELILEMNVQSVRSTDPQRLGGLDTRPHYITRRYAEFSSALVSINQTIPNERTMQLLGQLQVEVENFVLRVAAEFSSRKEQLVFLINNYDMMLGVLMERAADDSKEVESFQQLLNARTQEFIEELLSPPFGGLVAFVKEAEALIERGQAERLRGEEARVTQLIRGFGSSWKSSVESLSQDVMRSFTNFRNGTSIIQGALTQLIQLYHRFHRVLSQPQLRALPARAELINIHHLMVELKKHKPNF
inactive: [1] -0.005 | [2] -0.031 | [3] -0.085 | [4] -0.086 | [5] -0.071 | [6] 0.091 | [7] 0.001 | [8] -0.016 | [9] -0.089 | [10] 0 | [11] 0.065 | [12] -0.005 | [13] -0.132 | [14] -0.039 | [15] 0.037 | [16] 0.086 | [17] 0.015 | [18] 0.08 | [19] 0.02 | [20] 0.016

WDR4 (UniProt P57081)
UniProt P57081, sequence (P57081 whole entry, looked up): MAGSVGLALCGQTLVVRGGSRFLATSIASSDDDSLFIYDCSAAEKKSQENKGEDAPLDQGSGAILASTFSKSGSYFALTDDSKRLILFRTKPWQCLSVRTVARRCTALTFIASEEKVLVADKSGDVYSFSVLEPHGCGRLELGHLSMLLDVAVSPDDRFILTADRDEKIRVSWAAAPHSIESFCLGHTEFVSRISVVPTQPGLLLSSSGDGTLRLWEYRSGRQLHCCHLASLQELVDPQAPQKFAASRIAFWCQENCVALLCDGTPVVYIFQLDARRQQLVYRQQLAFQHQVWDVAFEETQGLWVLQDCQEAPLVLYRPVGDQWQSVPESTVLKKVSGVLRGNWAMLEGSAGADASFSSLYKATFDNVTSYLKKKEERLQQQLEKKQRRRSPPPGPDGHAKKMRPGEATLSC
active: [1] 0.455
inactive: [2] -0.06 | [3] 0.009 | [4] 0.005 | [5] -0.013 | [6] -0.003 | [7] 0.068 | [8] -0.061 | [9] -0.132 | [10] 0.031 | [11] -0.094 | [12] 0.021 | [13] -0.089 | [14] -0.003 | [15] -0.04 | [16] -0.009 | [17] 0.046 | [18] -0.038 | [19] -0.161 | [20] -0.011

XPO1 (UniProt O14980)
inactive: [1] -0.003 | [2] 0.042 | [3] -0.114 | [4] -0.037 | [5] -0.154 | [6] 0.001 | [7] 0.005 | [8] -0.008 | [9] -0.159 | [10] 0.042 | [11] 0.034 | [12] -0.056 | [14] -0.026 | [15] 0.082 | [16] 0.052 | [17] 0.092 | [18] 0.025 | [19] 0.009 | [20] -0.054
active: [13] -0.249

TNNC2 (UniProt P02585)
UniProt P02585, sequence (P02585 whole entry, looked up): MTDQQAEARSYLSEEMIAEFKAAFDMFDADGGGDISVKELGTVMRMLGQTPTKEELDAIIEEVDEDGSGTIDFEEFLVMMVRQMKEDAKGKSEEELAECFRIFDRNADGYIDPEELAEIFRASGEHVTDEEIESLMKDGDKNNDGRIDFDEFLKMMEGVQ
inactive: [1] -0.057 | [2] -0.058 | [3] 0.057 | [4] 0.024 | [5] 0.022 | [6] -0.015 | [7] 0.049 | [8] 0.032 | [9] 0.015 | [10] 0.001 | [11] -0.003 | [12] 0.006 | [13] -0.028 | [14] 0.028 | [15] -0.025 | [16] -0.101 | [17] 0.048 | [18] -0.026 | [19] -0.033 | [20] -0.003

TPP1 (UniProt O14773)
inactive: [2] 0.007 | [3] 0.008 | [4] -0.031 | [5] -0.051 | [6] 0.022 | [7] -0.025 | [8] 0 | [9] 0.049 | [10] -0.001 | [11] -0.036 | [12] -0.037 | [13] -0.174 | [14] -0.08 | [15] 0.036 | [16] 0.031 | [17] 0.035 | [18] -0.036 | [19] -0.014 | [20] -0.091
active: [1] -0.48

UBAP2L isoform 1 (UniProt Q14157)
UniProt Q14157, sequence (Q14157 whole entry, looked up): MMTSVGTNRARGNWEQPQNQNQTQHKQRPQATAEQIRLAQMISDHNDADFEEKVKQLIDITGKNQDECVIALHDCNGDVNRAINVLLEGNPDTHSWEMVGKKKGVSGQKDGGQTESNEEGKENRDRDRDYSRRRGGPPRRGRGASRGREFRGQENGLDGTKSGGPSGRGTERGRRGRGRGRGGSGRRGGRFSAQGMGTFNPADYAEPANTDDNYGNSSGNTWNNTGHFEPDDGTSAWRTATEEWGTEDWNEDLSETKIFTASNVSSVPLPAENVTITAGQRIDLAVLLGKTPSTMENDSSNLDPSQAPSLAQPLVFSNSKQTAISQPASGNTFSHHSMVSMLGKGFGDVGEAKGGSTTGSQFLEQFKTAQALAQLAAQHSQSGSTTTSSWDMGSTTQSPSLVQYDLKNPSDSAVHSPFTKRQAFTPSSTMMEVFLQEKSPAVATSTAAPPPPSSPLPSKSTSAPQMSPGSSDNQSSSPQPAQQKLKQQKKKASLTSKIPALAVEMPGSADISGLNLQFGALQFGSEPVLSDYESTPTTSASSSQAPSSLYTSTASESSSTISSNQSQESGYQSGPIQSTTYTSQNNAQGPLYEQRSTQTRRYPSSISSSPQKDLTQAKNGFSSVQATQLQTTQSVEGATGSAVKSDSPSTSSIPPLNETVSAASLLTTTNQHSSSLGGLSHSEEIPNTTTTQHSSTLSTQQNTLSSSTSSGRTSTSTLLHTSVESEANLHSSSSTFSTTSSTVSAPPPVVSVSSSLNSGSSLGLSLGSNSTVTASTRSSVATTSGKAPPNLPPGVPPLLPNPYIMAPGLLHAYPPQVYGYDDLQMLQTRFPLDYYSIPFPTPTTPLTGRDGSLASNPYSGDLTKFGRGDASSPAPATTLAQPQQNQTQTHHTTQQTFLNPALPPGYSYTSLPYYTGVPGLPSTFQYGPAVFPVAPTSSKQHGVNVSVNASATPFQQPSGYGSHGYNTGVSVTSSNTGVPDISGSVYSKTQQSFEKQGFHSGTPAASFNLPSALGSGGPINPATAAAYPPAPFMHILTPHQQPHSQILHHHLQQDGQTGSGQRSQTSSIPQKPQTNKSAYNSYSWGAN
inactive: [1] -0.006 | [2] -0.043 | [3] 0.013 | [4] -0.134 | [5] 0.058 | [6] -0.056 | [7] 0.064 | [8] 0.034 | [9] 0.076 | [10] 0.07 | [11] 0.071 | [12] 0.076 | [13] -0.064 | [14] 0.039 | [15] -0.043 | [16] 0.041 | [17] -0.022 | [18] -0.031 | [19] -0.012 | [20] 0.03

UBA6
inactive: [1] 0.009 | [2] 0.036 | [3] 0.062 | [4] -0.137 | [5] -0.035 | [6] -0.024 | [7] 0.016 | [8] -0.024 | [9] -0.075 | [11] -0.048 | [12] -0.065 | [13] -0.14 | [14] -0.047 | [15] 0.05 | [16] 0.011 | [17] 0.052 | [18] -0.004 | [19] -0.046 | [20] -0.004
active: [10] 0.228

VTI1A (UniProt Q96AJ9)
inactive: [1] -0.004 | [2] -0.061 | [3] -0.006 | [4] -0.001 | [5] 0.004 | [6] -0.005 | [7] -0.001 | [8] 0.01 | [9] 0.081 | [10] -0.007 | [11] -0.07 | [12] 0.014 | [13] -0.125 | [14] -0.014 | [15] -0.009 | [16] 0.028 | [17] -0.016 | [18] 0.051 | [19] -0.01 | [20] -0.039

VPS18 (UniProt Q9P253)
inactive: [1] -0.097 | [2] 0.059 | [3] -0.052 | [4] -0.069 | [5] -0.194 | [6] -0.022 | [7] 0.086 | [8] 0.089 | [9] -0.047 | [10] 0.088 | [11] 0.019 | [12] -0.13 | [13] -0.216 | [14] 0.079 | [15] 0.08 | [16] 0.089 | [17] 0.009 | [18] 0.005 | [19] 0.023 | [20] 0.005

TMEM173 (UniProt Q86WV6)
UniProt Q86WV6, sequence (Q86WV6 whole entry, looked up): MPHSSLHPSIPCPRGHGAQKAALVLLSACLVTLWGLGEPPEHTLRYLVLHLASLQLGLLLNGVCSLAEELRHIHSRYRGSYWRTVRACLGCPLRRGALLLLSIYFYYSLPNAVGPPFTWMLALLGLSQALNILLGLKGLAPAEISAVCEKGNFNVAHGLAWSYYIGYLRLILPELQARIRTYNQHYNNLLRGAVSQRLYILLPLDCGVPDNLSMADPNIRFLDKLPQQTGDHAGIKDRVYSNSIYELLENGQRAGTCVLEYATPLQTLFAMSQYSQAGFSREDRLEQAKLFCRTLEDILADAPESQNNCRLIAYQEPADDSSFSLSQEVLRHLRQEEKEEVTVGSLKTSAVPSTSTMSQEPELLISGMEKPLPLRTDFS
inactive: [1] 0.007 | [2] 0.019 | [3] -0.129 | [4] -0.013 | [5] -0.156 | [6] 0.003 | [7] 0.001 | [8] -0.046 | [9] 0.021 | [10] 0.066 | [11] 0.002 | [12] -0.041 | [13] -0.078 | [14] -0.06 | [15] 0.032 | [16] -0.09 | [17] -0.028 | [18] -0.041 | [19] 0.035 | [20] 0.006

TRIP10 isoform 2 (UniProt Q15642)
inactive: [1] -0.019 | [2] 0.026 | [3] 0.005 | [4] -0.174 | [5] 0.035 | [6] -0.162 | [7] -0.033 | [8] -0.135 | [9] -0.04 | [10] 0.142 | [11] -0.067 | [12] 0.057 | [13] -0.065 | [15] -0.2 | [16] 0.026 | [17] -0.11 | [18] -0.065 | [19] -0.052 | [20] 0.008
active: [14] -0.849
